This is an account of results in PubChem BioAssay (NCATS).

Structures are written as SMILES. Inconclusive results are not listed. Where a call stands in place of a potency, no number is given. Activity calls are given as the source filed them. The call rests on the fitted dose curve; in most records, active means well fitted cell-killing curve with a large enough effect; inconclusive means small, poorly fitted or top-dose-only effect; inactive means flat fitted curve, though single readings scatter.
Potency means the concentration at half of the fitted maximal effect.

A short description of the assay: Quantitative highthroughput screen to assess conditional lethalithy of NOMO1 cells grown in RPMI1640 with untreated serum (RPMI+s) (AID 1963876). Further: nearly all actives have a fitted effect of over 35% in size. The note with it: NOMO1 AML cells in RPMI+serum, CellTiter-Glo viability, 48 h; series mostly up to 45.8 µM. The method, boiled down:
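Each medium arm—HPLM with 10% dialyzed FBS, or RPMI1640 with 5 mM glucose and 10% untreated or dialyzed FBS—was screened against an 11-point, 3-fold compound titration for 48 h at 37 °C, with CellTiter-Glo luminescence as endpoint.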
(In general: In ATP-based viability assays light output follows the ATP content of the culture.)
On to `COc1cc2c(Oc3ccc(NC(=O)C4(C(=O)Nc5ccc(F)cc5)CC4)cc3F)ccnc2cc1OCCCN1CCOCC1`, for which the Potency was 11.8 µM (active).
For the compound `Oc1ccc2ccccc2c1SSc1c(O)ccc2ccccc12`, the Potency result was “inactive”.
As for `Cc1ccc(S(=O)(=O)Nc2nc3ccccc3nc2Nc2ccc3nsnc3c2)cc1`, the Potency was 1.15 µM (active).
The value for `Cc1cc(O)c2c(c1)C(=O)c1cccc(O)c1C2=O` was “inactive”; that for `O=C1N(c2ccccc2)c2ccccc2C1(Cc1ccncc1)Cc1ccncc1` was “inactive”.
To `O=C(NCCCNc1nc(Nc2cccc(NC(=O)N3CCCC3)c2)ncc1I)c1cccs1` belongs “inactive”; to `NS(=O)(=O)c1cc(Cl)c(Cl)c(S(N)(=O)=O)c1`, “inactive”.
To `CCc1cccc2c3c([nH]c12)C(CC)(CC(=O)O)OCC3` (stereo unspecified) belongs “inactive”; to `CCC(=O)N[C@H]1CC[C@H](C(=O)N(C)c2ccc(-c3nc4ccccc4o3)cc2)C1`, “inactive”; to `CC(C)C[C@@H](N)[C@H](O)C(=O)N[C@H](C(=O)N[C@H](C(=O)N[C@@H](CC(=O)O)C(=O)O)C(C)C)C(C)C`, “inactive”.
As for `CN1CCN(CCCN2c3ccccc3Sc3ccc(C(F)(F)F)cc32)CC1`, the Potency is 1.87 µM (active).
With `Cc1c(C(=O)Nc2ccc(N3C[C@@H](C)O[C@@H](C)C3)nc2)cccc1-c1ccc(OC(F)(F)F)cc1`, the Potency is 5.26 µM (active).
The value for `CC(C)Oc1cc(Nc2nc(N[C@@H](C)c3ccc(F)cn3)ncc2Cl)[nH]n1` was 0.935 µM (active); that for `CCC(c1ccc(O)cc1)C(CC)c1ccc(O)cc1` (stereo unspecified) was “inactive”; that for `CC(C(=O)O)c1cccc(C(=O)c2ccccc2)c1` (stereo unspecified) was “inactive”.
As to `Cc1ccn(-c2ccc(-c3ncco3)cc2)c(=O)c1-c1ccc2nc(N)ncc2c1`, the Potency result is “inactive”.
